Rows were chosen to be rich in hits. Some 2.6% of all compounds tested hit in one or more screens of this group.
HEK293 cAMP ctrl: raises cAMP in parental HEK293 cells, TSHR agonist counter-screen. parental HEK293 CNG cAMP sensor, membrane potential fluorescence. Potency, µM (highest dose often 57.1 µM), inactives show top-dose activation, hits mostly activators. 73,000 compounds, 2.5% hits. AID 938; note: % of control where 0% means no effect; nearly all actives have a fitted effect of over 55% in size
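Counterscreen for endogenous-receptor signalling: CNG-channel HEK 293 cells report cAMP rise by membrane depolarization. After 60 min dye equilibration with 100 uM RO 20-1724, compounds incubated 30 min before bottom-read fluorescence at 590 nm.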
TSHR ag: activates the human thyroid stimulating hormone receptor; P16473; HEK293-CNG-TSHR cells (CNG channel as cAMP sensor), membrane potential dye, cAMP; Potency, µM (doses to about 57.1 µM), inactives show top-dose activation, hits mostly activators; 73,000 compounds, 0.48% hits; AID 926; active = well fitted activation curve with a large enough effect in the main read-out, with a control signal flat, not every such curve was filed as active; inconclusive = small, poorly fitted or top-dose-only effect, or a change in a side signal; inactive = no such curve, though single readings can be large or run the other way; % of control where 0% means no effect;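 note: the control signal comes from parental cells without the receptor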
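HEK 293 cells stably expressing TSHR and a modified CNG channel, with CNG-only parental cells as counterscreen, were preloaded 60 min at room temperature with membrane potential dye containing 100 uM RO 20-1724. Compound exposure was 30 min, and depolarization was read as fluorescence at 590 nm.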
Caspase-1 inhib: caspase-1 (human) inhibition, allosteric or competitive | P29466 | Caspase-1 enzyme, Ac-WEHD-AFC fluorogenic rate | Potency, µM (titrated, usually from 57.5 µM), for inactives: at the top dose activity change, negative = inhibition, hits mostly inhibitors | 75,000 compounds, 0.03% hits | AID 900;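 note: plate controls were vehicle for no effect and no substrate for full effect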
Casp7 inh: caspase-7 (human) inhibition, allosteric or competitive; recombinant caspase-7, Ac-DEVD-AFC fluorescence rate; Potency, µM (titrated, usually from 57.5 µM), for inactives: at the highest dose activity change, negative = inhibition, usual class: inhibitors; 75,000 compounds, 0.02% hits; AID 889; active = well fitted inhibition curve with a large enough effect in the main read-out, with a control signal flat, not every such curve was filed as active; inconclusive = small, poorly fitted or top-dose-only effect, or a change in a side signal; note: % of control where 0% means no effect
* hit, by the source's call; ? = inconclusive; . = not tested or not shown; [ ] = another dose, or the depositor's remark. Unless noted, calls come from the whole dose curve; as a rule, active = well fitted curve in the direction sought with a large enough effect; inconclusive = small, poorly fitted or top-dose-only effect, or another doubt; inactive = no such curve, though single readings can be large; an effect the other way counts as inactive or inconclusive. Potency is the fitted concentration of half-maximal effect.

SMILES	HEK293 cAMP ctrl	TSHR ag	Caspase-1 inhib	Casp7 inh
CS(=O)(=O)N1CCC2(CC1)CN(C(=O)Nc1ccccc1)C2	-4.4%	5.1%	-2.3%	-2.0%
CCN1c2ccccc2-c2nc3ccccc3n2C1c1ccccn1 (stereo not given)	15.8µM*	?	.	?
Cc1cccc(OCc2nc(C#N)c(N3CC(C)CC(C)C3)o2)c1 (stereo not given)	6.31µM*	?	-0.6%	-4.4%
C=CCn1c(SCc2nc3ccccc3c(=O)[nH]2)nnc1-c1cc2cc(Cl)ccc2o1	31.6µM*	?	0.2%	-1.1%
Cc1cccc(Cc2c(C)nc3c(C(=O)NCc4ccco4)cnn3c2C)c1	?	?	-4.0%	-6.5%
COc1ccc(-c2noc(-c3ccccc3C(=O)Nc3cccnc3)n2)cc1	?	?	-3.5%	0.6%
CCOC(=O)c1ccccc1NC(=O)CSc1nnc(COc2ccccc2)n1CC	15.8µM*	?	-2.6%	-6.4%
Cc1cc(=O)oc2cc(O)cc(O)c12	11.8%	?	.	?
Cc1nn(CC(=O)NCc2ccccc2)c(=O)c2ccccc12	2.5%	-0.5%	-2.0%	0.0%
O=C(CSc1nnc(Cn2nnc3ccccc32)o1)N(Cc1ccc(F)cc1)c1ccccc1	15.8µM*	?	-1.2%	-1.1%
COc1ccc2nc(SCC(=O)N(C)C3CCCCC3)c(C#N)cc2c1	25.1µM*	?	.	?
Cc1ccc2c(c1)N(CC(=O)N1CCN(c3nc4ccccc4s3)CC1)C(=O)C(C)O2 (stereo not given)	6.31µM*	?	-3.7%	1.9%
Cc1ncc2c(c1O)COP(=O)(O)OC2	0.7%	5.5%	3.3%	-0.4%
O=C(O)CCCCCC[C@@H]1C(=O)NC(=O)N1CC[C@@H](O)C1CCCCC1	2µM*	?	.	.
O=c1c2ccccc2nc(SCc2nnc(-c3ccccc3)o2)n1-c1ccc(F)cc1F	?	?	2.5%	-2.1%
Cn1cccc1C(=O)N1CCC2(CCN(Cc3nccs3)CC2)CC1	-8.7%	-6.4%	-1.5%	-0.1%
O=C(CSCc1cccc(F)c1)N1CCN(c2ccccc2)CC1	31.6µM*	?	1.1%	-1.6%
C/C=C(/C)C(=O)OC1C(OC(C)=O)[C@@]2(CO)C(O)C[C@@]3(C)C(=CCC4[C@@]5(C)CCC(OC6OC(C(=O)O)[C@@H](O[C@@H]7OC(CO)C(O)C(O)C7O)C(O)[C@H]6O[C@@H]6OC(CO)C(O)C(O)C6O)[C@](C)(CO)C5CC[C@@]43C)C2CC1(C)C (stereo not given in full)	.	.	-5.1%	-8.3%
Cn1c(N)c(N=Nc2ccc(S(N)(=O)=O)cc2)c(=O)n(C)c1=O	4.4%[11.4 µM]	-2.3%[11.4 µM]	1.0%[11.5 µM]	2.4%[11.5 µM]
COc1ccc(C(=O)N2CCC3(CCCN(C(=O)Nc4cccc(C#N)c4)C3)CC2)cc1	11.1%	25.1µM*	-1.9%	-2.0%
CCn1c(=O)c2ccccc2n2c(SCC(=O)NCc3cccs3)nnc12	-2.5%	-3.5%	0.7%	-0.1%
CCC(C)C1C(C#N)=C(N)Oc2n[nH]c(C)c21 (stereo not given)	15.4%	-7.0%	-1.0%	0.4%
COc1ccc(NC(=O)c2cc(-c3ccc(C)o3)nc3ccccc23)cc1OC	25.1µM*	?	-9.2%	-10.1%
Cc1nc(CNS(=O)(=O)c2ccccc2F)cs1	0.3%	3.0%	-0.6%	-0.7%
COc1ccc(CN/C(C)=C(/C#N)C(N)=O)cc1OC	-2.0%	12.6µM*	-1.0%	-2.1%
SMILES	HEK293 cAMP ctrl	TSHR ag	Caspase-1 inhib	Casp7 inh
CCOC(=O)C1CCN(C(C(=O)Nc2ccc3c(c2)OCCO3)c2ccccc2)CC1 (stereo not given)	12.6µM*	?	1.1%	2.5%
COc1c(O)c(O)cc2c1oc1c3cc(C)ccc3oc(=O)c21	.	.	-4.3%	-6.2%
CN(Cc1ccco1)c1ncnc2ccc(-c3ccoc3)cc12	15.8µM*	?	1.2%	-10.1%
Cc1ccc(-c2nc(CS(=O)(=O)CC(=O)N3CC(C)CC(C)C3)c(C)o2)cc1 (stereo not given)	31.6µM*	?	0.1%	-3.0%
CCNc1nc(C)nc2c1oc1ccccc12	-0.6%	23.0%	-0.5%	0.3%
O=C(COc1ccccc1)Nc1cccc(-c2nnc(-c3ccccc3)o2)c1	25.1µM*	?	-1.4%	-0.8%
O=S(=O)(c1ccc(F)c2ccccc12)N1CCCCC1	31.6µM*	?	1.4%	-0.9%
COC(=O)c1ccccc1NC(=O)CSc1nnc(COc2cccc(OC)c2)n1C	12.6µM*	?	-2.0%	2.3%
Cc1cccc(OCc2nc(C#N)c(NCc3ccc4c(c3)OCO4)o2)c1	15.8µM*	?	-4.5%	-2.6%
C=CCn1c(SCC(=O)Nc2ccccc2OC)nnc1-c1ccco1	4.0%	7.2%	-1.1%	-1.1%
O=C(Nc1ccccc1)N1CC2(CCN(C(=O)c3ccco3)CC2)C1	?	?	-0.5%	1.9%
O=C1[C@H]2[C@H]3[C@H](O)[C@H](O)C/C(=N/OC[C@@H](O)COCc4ccco4)[C@@H]3CC[C@@H]2C(=O)N1c1cccc(Oc2ccccc2)c1	7.0%[11.4 µM]	.	-0.4%[11.5 µM]	0.1%[11.5 µM]
Cc1ccc(S(=O)(=O)N2CCN(S(=O)(=O)N(C)C)CC2)cc1	0.9%	2.7%	-0.9%	0.5%
COc1ccc2nc(SCC(=O)Nc3ccc(S(=O)(=O)N4CCCC4)cc3)c(C#N)cc2c1	3.16µM*	?	.	?
CN(Cc1ccco1)c1nc(-c2ccoc2)nc2ccccc12	15.8µM*	?	-7.0%	-7.9%
CC(C)CC(c1nnnn1C(C)C)N1CCN(c2cccc(Cl)c2)CC1 (stereo not given)	1µM*	?	-0.2%	-2.3%
CS(=O)(=O)N1CCC[C@@]2(CCN(Cc3ccc(C#N)cc3)C2)C1	13.1%	2.3%	-2.0%	0.7%
O=C(c1ccco1)N1CCC[C@@]2(CCN(C(c3ccccc3)c3ccccc3)C2)C1	15.8µM*	?	-2.7%	-3.2%
CCOc1ccc(OCC)c(NC(=O)C2COc3ccccc3O2)c1 (stereo not given)	31.6µM*	?	-3.4%	-0.2%
N#CCSc1nc2c(c(C3CC=CCC3)c1C#N)CCC2 (stereo not given)	10µM*	?	-3.5%	-2.9%
CCc1nc(N2CCC(C)CC2)c2oc3ccccc3c2n1	15.8µM*	?	-2.0%	-1.9%
CCCC[C@@H]1C[C@H]1C(NC(=O)c1ccccc1)c1ccc(C(F)(F)F)cc1 (stereo not given in full)	3.16µM*	?	-0.3%	-0.4%
Cn1cccc1C(=O)N1CCC2(CC1)CCN(c1cccc(-c3ccccc3)c1)CC2	13.3%	0.6%	-4.1%	0.1%
C[C@@H]1C(=O)O[C@H]2[C@@H](O)[C@@]34[C@H]5CC(C(C)(C)C)[C@]36[C@@H](OC(=O)[C@@H]6O)O[C@@]4(C(=O)O5)[C@@]12O (stereo not given in full)	.	.	-1.6%	-0.2%
N#CCCn1c(=O)c(CCc2ccccc2)nc2cnc(Oc3cccc(Cl)c3)nc21	5.01µM*	?	-8.3%	-7.1%
CCOC(=O)c1ccc(Oc2nc(NC(C)(C)C)nc(N(C)C)n2)cc1	25.1µM*	?	-5.1%	-4.2%
COc1cc(N[C@@H](C)CCCN)c2ncccc2c1	-5.1%[25.6 µM]	-19.6%[25.6 µM]	2.51µM*	-22.3%[25.7 µM]
COc1ccc(C(=O)N2CCC3(CCN(Cc4cc(C(F)(F)F)cc(C(F)(F)F)c4)CC3)CC2)cc1	27.7%	25.3%	-6.1%	-2.5%
